Source: PubChem BioAssay AID620 (Sanford-Burnham Center for Chemical Genomics, 2007)
Hit rate of the full screen: of about 87,000 compounds, about 360 (0.41%) were called active. The sample holds actives, similar compounds and a random draw of the others, so the mix is not that of the screen. Cut-off read from the data, not from the text of the source: active = cytotoxicity above about 50%; inactive = the rest.

Assay: HT1080 cell viability loss – fluorescence readout (AID 620);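 note: cells exposed to compound overnight then 4 h with Alamar Blue; 0% = vehicle DMSO and 100% = killing control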
Settings: at 10 µM, hits give high values

Row | Structure (SMILES) | cytotoxicity
1 | COCCOC(=O)c1[nH]c2c(c1C)C(=O)CC(c1ccco1)C2 (centres undefined) | 67.1% (active)
2 | CN1/C(=C\C(=O)C(F)F)C(C)(C)c2ccccc21 | -3.2% (inactive)
3 | C=C(C)CSc1nc(C)c(Cc2ccccc2)c(=O)[nH]1 | -0.4% (inactive)
4 | Cc1nn(C)c(C)c1NC(=O)c1ccnn1C | -16.7% (inactive)
5 | COc1ccc(C(=O)Nc2nnc(C(F)(F)F)s2)cc1 | 66.8% (active)
6 | CC(=O)Nc1ccc(NC(=O)Cn2c(CC(=O)N3CCCC3)nc3ccccc32)cc1 | -27.7% (inactive)
7 | COCCn1c(N)c(S(=O)(=O)c2cccs2)c2nc3ccccc3nc21 | 11% (inactive)
8 | Cc1nc(NC2=NCN(CCN3CCOCC3)CN2)nc2c(C)cccc12 | 4.7% (inactive)
9 | CCOc1ccc(OCc2ccc(C(=O)Nc3cccnc3)o2)cc1 | -3.1% (inactive)
10 | CNC(=O)CSc1nc2nc(C)cc(C)n2n1 | 16.5% (inactive)
11 | Cc1onc(-c2c(F)cccc2Cl)c1C(=O)OCn1nnc2ccccc2c1=O | -0.3% (inactive)
12 | CSc1cc(-c2ccc(Cl)cc2)n(Cc2ccccc2)c(=O)c1C#N | -8.7% (inactive)
13 | O=C(NCC(c1ccc(F)cc1)N1CCOCC1)c1ccc(Br)o1 (centres undefined) | -5.4% (inactive)
14 | CCOc1ccc(Br)cc1S(=O)(=O)Nc1ccccc1N1CCOCC1 | 4.5% (inactive)
15 | COc1cccc(OCCSc2nnc3sc4ccccc4n23)c1 | 12.4% (inactive)
16 | O=S(=O)(c1ccc2c(c1)nc(COc1ccc(Cl)cc1)n2CC1CCCO1)N1CCOCC1 (centres undefined) | 96.6% (active)
17 | Cc1ccc2[nH]c(=O)c(CN(Cc3ccco3)C(=O)c3cccs3)cc2c1 | 4.9% (inactive)
18 | COc1ccc(NS(=O)(=O)Cc2ccccc2Cl)cn1 | 14.8% (inactive)
19 | O=S(=O)(O/N=C1\CCCc2ccccc21)c1ccccc1 | 21.4% (inactive)
20 | CCC1CCCN1Cn1cnc2c([nH]c3ccccc32)c1=O (centres undefined) | 2.5% (inactive)
21 | COC(=O)c1c(N)sc(C(C)=O)c1C | -8.8% (inactive)
22 | O=C(Nc1nnc(C(F)(F)F)s1)c1cccnc1 | 24% (inactive)
23 | CCSc1nnc(NC(=O)c2ccc(Br)s2)s1 | 68.3% (active)
24 | Cc1ccc2nc(NCc3ccccc3)[nH]c2c1 | 63.1% (active)
25 | Cc1noc(C)c1S(=O)(=O)N1CCCC(C(=O)NCc2ccccn2)C1 (centres undefined) | 3.9% (inactive)

Row | Structure (SMILES) | cytotoxicity
26 | Cc1nnc(NC(=O)CSc2nccn2-c2cccc(C)c2C)s1 | 54.7% (active)
27 | CN1CCN(CCCN2c3ccccc3Sc3ccc(Cl)cc32)CC1 | 6% (inactive)
28 | Cn1nc(-c2ccccc2)c(-c2nc(-c3cccc(C(F)(F)F)c3)no2)c1Cl | 6.9% (inactive)
29 | Cc1ccc(NC(=O)CN(C)c2ccc(S(=O)(=O)N3CCN(C)CC3)cn2)cc1 | -4.8% (inactive)
30 | COc1cc(C2=NOC(C(=O)NCc3ccc(F)cc3)C2)cc(OC)c1OC (centres undefined) | 64.5% (active)
31 | COc1cc(C)nc(N2CCCC(C(=O)NC3CCC(C)CC3)C2)n1 (centres undefined) | -9.4% (inactive)
32 | COCc1[nH]nc2c1C(c1ccccc1Cl)C(C#N)=C(N)O2 (centres undefined) | -4.4% (inactive)
33 | O=C(c1cccs1)c1no[n+]([O-])c1C(=O)c1cccs1 | 73.8% (active)
34 | CCCC(C)C1C(C#N)=C(N)Oc2cc(C)oc(=O)c21 (centres undefined) | 0.8% (inactive)
35 | COc1cc(C2CC(=O)c3cnc(N)nc3C2)cc(OC)c1OC (centres undefined) | 0.9% (inactive)
36 | C/C=C(\CS(=O)(=O)c1ccccc1)S(=O)(=O)c1ccccc1 | -9.9% (inactive)
37 | Cc1cc2c(c(C)nn2-c2ccccc2)c(=O)o1 | -11.4% (inactive)
38 | COc1ccc2cc(-c3nc4ccccc4n3C)c(=O)oc2c1 | -1.5% (inactive)
39 | CCCCCOc1ccc(Br)cc1/C(C)=N/NC1=NCCN1 | 74.8% (active)
40 | CCOc1ccccc1C1CC(=O)Nc2cc3c(cc21)OCCO3 (centres undefined) | 68.1% (active)
41 | CCC(C(=O)NC1CCCC1)N(Cc1cccs1)C(=O)Cn1nnc(-c2ccc(OC)c(OC)c2)n1 (centres undefined) | -0.6% (inactive)
42 | Cc1ccc(NC(=O)c2nnn(CC(=O)Nc3ccccc3)c2N)cc1C | -2.3% (inactive)
43 | COc1ccc(-c2nnc(Nc3nc4c(OC)cccc4s3)o2)c(OC)c1 | 8.4% (inactive)
44 | COC(=O)c1sc(N)c(C(=O)OC)c1COC(=O)c1c(C)noc1C | 50.8% (active)
45 | CCCCCCCCCC(=O)OCC(O)CO (centres undefined) | -10.7% (inactive)
46 | COC(=O)c1ccc(C)c(NS(=O)(=O)c2ccc3c(c2)OCCO3)c1 | 51.6% (active)
47 | CCOC(=O)CSC1=C(C#N)C(c2ccc(Cl)cc2)CC(=O)N1 (centres undefined) | 2.7% (inactive)
48 | N#CC1=C(N)Oc2cc(O)ccc2C1c1ccccc1 (centres undefined) | -0.8% (inactive)
49 | COc1ccc(Br)cc1CN1CCCC(C(=O)N2CCCCCC2)C1 (centres undefined) | 1.9% (inactive)
50 | COc1cccc(N2CCN(c3ncnc4c3[nH]c3ccc(F)cc34)CC2C)c1 (centres undefined) | 54.2% (active)

Row | Structure (SMILES) | cytotoxicity
51 | O=C(NCc1ccco1)C(C(=O)c1ccc(F)cc1)n1ccccc1=O (centres undefined) | -0.6% (inactive)
52 | COc1ccc(CC(=O)NC2CCN(CC(=O)Nc3ccc4c(c3)OCCO4)CC2)cc1OC | -8.3% (inactive)
53 | CCCOc1ccccc1C1CC(=O)Nc2cc3c(cc21)OCCO3 (centres undefined) | 58.6% (active)
54 | CCN1CCN(c2ncc3c(n2)CC(c2ccc(OC)c(OC)c2)CC3=O)CC1 (centres undefined) | -13% (inactive)
55 | CCCNC(=O)C1CN(S(=O)(=O)c2ccccc2)CCN1S(=O)(=O)c1ccccc1 (centres undefined) | 3.1% (inactive)
56 | CC1CC(=O)N(CC(=O)N2CCCC2)c2ccccc2S1 (centres undefined) | 1.5% (inactive)
57 | COc1ccc(OC)c(NC(=O)c2[nH]c(C)c(C(C)=O)c2C)c1 | 11.3% (inactive)
58 | COc1cccc(C2c3c(-c4cc(Cl)c(C)cc4O)n[nH]c3C(=O)N2Cc2cccnc2)c1 (centres undefined) | -4.8% (inactive)
59 | CCN1C(=O)/C(=C2\C=Cc3ccccc3N2CC)OC1=S | 5.1% (inactive)
60 | O=C(Nc1ccc(N2CCN(C(=O)c3ccccc3)CC2)c(Cl)c1)c1ccc(Br)o1 | 22.5% (inactive)
61 | CCCN(C(=O)Cn1ncc2c(=O)oc3ccccc3c21)c1cccc(C)c1 | -2.3% (inactive)
62 | O=c1nc(N2CCOCC2)ccn1Cc1ccc(Br)cc1 | -6.8% (inactive)
63 | CCN1CCN(C(=O)Cn2ncc3ccsc3c2=O)CC1 | -5.8% (inactive)
64 | O=C(CN(C1CCCCC1)S(=O)(=O)c1ccccc1)NCc1cccnc1 | 1.3% (inactive)
65 | COc1ccc(CCN(C)C(=O)N2CCOCC2)cc1OC | -5.8% (inactive)
66 | COc1cc(C)c(C(C)C)cc1S(=O)(=O)n1ccnc1 | -1.7% (inactive)
67 | c1ccc(CNCCN2CCNCC2)nc1 | 6.5% (inactive)
68 | CC(=O)Nc1cc(-c2ccc(Cl)cc2)nn1-c1ccccc1 | 1.4% (inactive)
69 | CC(C)c1ccc(C(=O)CSc2ncn[nH]2)cc1 | -3.4% (inactive)
70 | CN(C)c1ncc(C2=C(Cl)C(=O)C(N3CCCC3)=C(Cl)C2=O)s1 | 16.7% (inactive)
71 | Fc1ccc(Br)cc1C1C=C(c2ccc(Br)s2)Nc2ncnn21 (centres undefined) | 62.6% (active)
72 | COc1ccc(-n2cnc3cc(NCc4cccs4)ccc32)cc1 | 1.1% (inactive)
73 | COc1ccc2cc3c(N)c(C(=O)N4CCCC4)sc3nc2c1 | 3.4% (inactive)
74 | CCCCNc1c(C(=O)OCC)c(=O)[nH]c2ccccc12 | 0.1% (inactive)
75 | N#CC1=C2SCC(O)(c3ccccc3)N2C(=O)CC1c1ccccc1F (centres undefined) | 4.1% (inactive)

Row | Structure (SMILES) | cytotoxicity
76 | COc1ccc(C(=O)CSc2nc(SC)ns2)cc1OC | 7.5% (inactive)
77 | Cc1cccn2c(=O)c3cc(C(=O)NC4CCCC4)c(=N)n(C4CCCC4)c3nc12 | 75% (active)
78 | CCc1cc(=O)oc2cc(OCC(=O)N(CC)CC)c(Cl)cc12 | 2.2% (inactive)
79 | O=C(C1c2ccccc2Oc2ccccc21)N1CCN(c2ccc(Cl)cc2)CC1 | -1.1% (inactive)
80 | Cc1c(C(N)=O)sc2ncn(CC(=O)N3CCC(C)CC3)c(=O)c12 | 0.9% (inactive)
81 | CCn1c(CC(=O)Nc2ccc(C)c(Cl)c2)nnc1SCC(=O)Nc1nc(C)cs1 | -12.9% (inactive)
82 | CSCC[C@H](Nc1ncnc2sc(C)c(C)c12)C(=O)O | -6% (inactive)
83 | CCn1ncc(C2=NOC(C(=O)NCc3ccc(OC)cc3)C2)c1C (centres undefined) | 2% (inactive)
84 | O=C(c1cc(-c2ccccc2)nc2ccccc12)N1CCN(c2ccccn2)CC1 | -0.4% (inactive)
85 | CCC(C)NS(=O)(=O)c1ccc(-c2csnn2)s1 (centres undefined) | -2.6% (inactive)
86 | CCOc1ccc2nc(-c3ccccc3)[nH]c2c1 | 66.7% (active)
87 | CCOc1cc(/C=N/n2cnnc2)c(Br)cc1O | 62.2% (active)
88 | CC(=O)N1CCn2c3c(c(=O)c4cc(C)ccc42)CCC31 (centres undefined) | -5.9% (inactive)
89 | CCc1ccc2nc(SCC(=O)N3CC(=O)Nc4ccccc43)c(C#N)cc2c1 | -5.8% (inactive)
90 | COC(=O)NCC(c1cccnc1)N1CCOCC1 (centres undefined) | 2.8% (inactive)
91 | CC(C)Cc1nnc(NC(=O)CC(=O)Nc2ccccc2C(=O)O)s1 | -4.8% (inactive)
92 | Cc1ccc(SC(C)C(=O)Nc2ccncc2)cc1 (centres undefined) | -1.4% (inactive)
93 | CCOc1ccccc1NS(=O)(=O)c1cccs1 | 56.5% (active)
94 | CCN1C(=O)/C(=C\N2CCCCCC2)SC1=S | -5.6% (inactive)
95 | COc1cccc(NC(=O)Nc2ccc3c(c2)N(C)C(=O)CS3)c1 | 6% (inactive)
96 | C[C@@H](C(=O)NCCc1c[nH]c2ccccc12)[C@@H]1C[C@@]1(C)[C@@H](NC(=O)OCc1ccccc1)c1ccccc1 | 0.9% (inactive)
97 | COC(=O)c1ccc(C(=O)OC)c(NC(=O)CSc2nc(-c3ccco3)cc(C(F)(F)F)n2)c1 | 5.6% (inactive)
98 | COc1ccc(C2=Nn3c(nnc3-c3ccc(OC)cc3)SC2)cc1 | 62.4% (active)
99 | COc1cc(C(=O)N2CCN(c3cccc(C)c3C)CC2)cc(OC)c1OC | 62.4% (active)
